Screening data (PubChem)
Fluor 339 460 = intrinsic fluorescence of library compounds, ex339/em460 – biochemical, MLSMR library, data from DPM-DC assay, artefact control, profiling panel | compound autofluorescence, ex339/em460 nm, NADH buffer; active compounds read high; 1 = no-compound wells, NADH background | fluorescence fold increase at 10 µM | 65,000 compounds, 5.5% hits;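 active means at 10 µM, mean starting fluorescence two-fold or more over control wells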;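 further: signal is the first read of a kinetic run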
A340 absorber = compounds absorbing at 340 nm | compound absorbance at 340 nm, fold over control | fold change at 10 µM | 65,000 tested, under 10 active;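 active means at 10 µM dose, initial 340 nm absorbance at least 2 fold that of control wells; inactive means change under 2 fold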;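 further: initial absorbance extrapolated from kinetic A340 decline of NADH oxidation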
NADH enzymes = blocks coupling enzymes of NAD/NADH assays; AID 774; coupled PK/LDH NADH assays, four targets; 65,000 compounds, 0.02% hits; IC50, µM (top dose mostly 10 µM), for the others: at the top dose inhibition;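 active means single-dose screening hits from any of four coupled enzyme assays that gave an IC50 when retested across doses; inconclusive means no clear call, values can overlap the other calls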;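 further: the DPM-DC format reads NADH fluorescence rather than 340 nm absorbance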
M1 antag = blocks the rat M1 muscarinic receptor response to acetylcholine. B-score at 10 µM. CHO-M1 cells, Fluo-4 calcium, ACh EC80 antagonist mode; active compounds read low. 64,000 compounds, 3.4% hits. AID 628;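 active means calcium fluorescence response, raw or row-and-column corrected B-score, differing from the plate sample mean either way at a set confidence level, mostly lower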
M1 ag = agonists of M1 muscarinic receptor; CHO-M1 cells, Fluo-4 calcium fluorescence, agonist mode; active compounds read high; B-score at 10 µM; 64,000 compounds, 3% hits;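 active means fluorescence rise, raw or as B-score row- and column-corrected plate score, outside the 99.7% band of its plate's samples, either direction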
Htt clearance = compounds clearing mutant huntingtin protein. HeLa Exon1htt(103Q)mCFP, aggregate imaging; zero = plate's median compound well. 47,000 compounds, 0.42% hits. inhibition, % at 1.5 µM;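 active means inhibition of aggregate fluorescence above about 70%, also judged a hit by eye on the cell image, limit read from the data, passing the limit was not always enough; inconclusive means no rule stated for this call; inactive means not judged a hit on image review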;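 further: cells exposed to compound for three days before fixation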
M1 agonist conf = rat M1 muscarinic agonism, confirmation. CHO-M1 cells, Fluo-4 calcium fluorescence, agonist mode; actives lie on both sides. fluorescence change (max-min) at 10 µM. 1,700 compounds, 19% hits. shares compounds with M1 ag;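 active means fluorescence change differs from the solvent-only DMSO control mean at a set confidence level in both duplicate runs; inconclusive means differs from solvent-only control mean in just one of two runs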;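 further: an EC20 dose of acetylcholine follows compound addition during the same imaging run; raw fluorescence intensity difference in instrument units with no normalization to controls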
M4 agonist ctr = activates rat M4 receptor in counter-screen for M1 agonists; shares compounds with M1 ag; CHO M4/Gqi5 cells, Fluo-4 calcium fluorescence, agonist mode; actives lie on both sides; fluorescence change (max-min) at 10 µM; 1,700 compounds, 9% hits;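 active means fluorescence change differing from the plate's solvent-only control wells at 99.7% confidence in both duplicates, whether higher or lower; inconclusive means differs from solvent controls in only one of two duplicates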
Target sequence (P08485 whole entry, looked up): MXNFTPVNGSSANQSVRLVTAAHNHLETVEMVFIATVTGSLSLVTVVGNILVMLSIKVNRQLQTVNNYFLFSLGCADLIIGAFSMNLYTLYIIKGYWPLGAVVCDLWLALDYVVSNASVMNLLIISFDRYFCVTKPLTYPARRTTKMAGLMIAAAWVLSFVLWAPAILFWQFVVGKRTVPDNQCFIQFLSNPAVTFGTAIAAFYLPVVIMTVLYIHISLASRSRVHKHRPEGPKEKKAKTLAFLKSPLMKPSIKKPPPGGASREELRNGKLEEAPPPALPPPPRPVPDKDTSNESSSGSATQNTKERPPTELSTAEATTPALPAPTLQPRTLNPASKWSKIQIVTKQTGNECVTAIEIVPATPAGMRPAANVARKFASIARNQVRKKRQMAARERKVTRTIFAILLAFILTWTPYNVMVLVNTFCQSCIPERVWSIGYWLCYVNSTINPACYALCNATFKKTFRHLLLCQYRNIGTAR
Numbers without * were called inactive. Compounds with a hit are over-represented: about 9.3% of the library has one in this group of screens.

Results for COc1cc(Nc2cc(C)nc3ncnn23)cc(OC)c1OC ?
Fluor 339 460: 1.1; A340 absorber: 1; NADH enzymes: 1%; M1 antag: -0.68; M1 ag: 4.4*; M1 agonist conf: inconclusive; M4 agonist ctr: -36

What do the screens show for `CCC(=O)c1cc(F)c(N2CCN(S(=O)(=O)c3ccc(C)cc3)CC2)cc1C`?
Fluor 339 460: 1.1; A340 absorber: 1.1; NADH enzymes: 0%; M1 antag: -0.0058; M1 ag: -0.32; Htt clearance: -18

Results for CCOc1ccccc1N1CCN(c2nc3ccccc3nc2C(C#N)C(=O)OC)CC1 (configuration not stated) ?
Fluor 339 460: 1.1; A340 absorber: 0.99; NADH enzymes: 3%; M1 antag: -1.1; M1 ag: 7.7*; M1 agonist conf: inconclusive; M4 agonist ctr: -28

How did CCc1ccc(-c2nc(CN3CCC(C(=O)NCCN(CC)c4ccccc4)CC3)c(C)o2)cc1 do in these assays?
Fluor 339 460: 1.1; A340 absorber: 1; NADH enzymes: 7%; M1 antag: 0.46; M1 ag: 1.1

What do the screens show for `Cc1ccc(CNC(=O)c2cc3c(C)nc4ccccc4c3o2)cc1`?
Htt clearance: -9

How did Nc1c(S(=O)(=O)c2ccccc2)c2nc3ccccc3nc2n1/N=C/c1ccco1 do in these assays?
Fluor 339 460: 1.8; A340 absorber: 1.2; NADH enzymes: 7%; M1 antag: 0.072; M1 ag: -0.32; Htt clearance: -29

Results for COc1ccc2cc3cc(C(=O)NCc4ccc5c(c4)OCO5)oc3nc2c1 ?
Fluor 339 460: 5.1*; A340 absorber: 1; NADH enzymes: 6%; M1 antag: -0.51; M1 ag: 2.1*; Htt clearance: 5; M1 agonist conf: inconclusive; M4 agonist ctr: -46

Results for N#C/C(=C\c1ccc(O)c(O)c1)S(=O)(=O)c1ccccc1 ?
Fluor 339 460: 1; A340 absorber: 1; NADH enzymes: 2%; M1 antag: 0.52; M1 ag: 22*; Htt clearance: 6; M1 agonist conf: 33; M4 agonist ctr: 15

What do the screens show for `COc1ccc(C2C(C(C)=O)=C(C)N=c3s/c(=C/c4ccc5c(c4)OCO5)c(=O)n32)cc1` (configuration not stated)?
Fluor 339 460: 1; A340 absorber: 1; NADH enzymes: 3%; M1 antag: -0.39; M1 ag: 3.9*; Htt clearance: -21; M1 agonist conf: 40; M4 agonist ctr: 36

How did C=C(C)CSc1nnc([C@@H]2CCCN2C(=O)OC(C)(C)C)o1 do in these assays?
Fluor 339 460: 1.1; A340 absorber: 1; NADH enzymes: 1%; M1 antag: 0.0043; M1 ag: -0.6

Results for O=C(c1ccc2ccccc2n1)N1CCN(c2ccccc2O)CC1 ?
Htt clearance: 16

How did CC(=O)N(Cc1ccccc1)c1ncc2c(n1)c(=O)c(C#N)c1ccccn12 do in these assays?
Fluor 339 460: 1.5; A340 absorber: 0.96; NADH enzymes: 13%; M1 antag: -0.029; M1 ag: 4*; M1 agonist conf: 64*; M4 agonist ctr: 38

Results for O=C(Nc1ccc2snnc2c1)N1CCN(c2ccccc2)CC1 ?
Fluor 339 460: 1.1; A340 absorber: 1.1; NADH enzymes: 1%; M1 antag: -0.54; M1 ag: 0.068; Htt clearance: -22

Results for NC(=O)CC1NC(=O)c2ccccc21 (configuration not stated) ?
Fluor 339 460: 1.1; A340 absorber: 1; NADH enzymes: 5%; M1 antag: -0.91; M1 ag: 0.27; Htt clearance: -54

What do the screens show for `CC(=O)Nc1ccc(S(=O)(=O)Nc2nc3ccccc3nc2Sc2nncn2C)cc1`?
Fluor 339 460: 1.1; A340 absorber: 1.1; NADH enzymes: 7%; M1 antag: 0.3; M1 ag: 43*; Htt clearance: 4; M1 agonist conf: 55*; M4 agonist ctr: 12

What do the screens show for `COc1ccc(-c2csc(N(CCCN(C)C)C(=O)c3cccs3)n2)cc1`?
Fluor 339 460: 1.1; A340 absorber: 1; NADH enzymes: 6%; M1 antag: -9.5*; M1 ag: 27*; M1 agonist conf: 11; M4 agonist ctr: -37

What do the screens show for `COc1ccc(-c2cc(C(=O)N3CCOCC3)c3cc(C)ccc3n2)cc1`?
Fluor 339 460: 3.7*; A340 absorber: 1.1; NADH enzymes: 1%; M1 antag: -0.33; M1 ag: 4.1*; Htt clearance: -1; M1 agonist conf: -9; M4 agonist ctr: -33

How did COCCCn1c(SCC(=O)n2c(C)c(C)c3ccccc32)nnc1-c1ccoc1C do in these assays?
Fluor 339 460: 1.1; A340 absorber: 1; NADH enzymes: 8%; M1 antag: 0.64; M1 ag: 0.51; Htt clearance: -76

What do the screens show for `CCn1c(/C=N/c2nc3ccccc3n2C)nc2ccccc21`?
Htt clearance: 30

What do the screens show for `O=C(Nc1c(C(=O)O)oc2ccc(Br)cc12)c1ccccc1`?
Fluor 339 460: 1.2; A340 absorber: 1.1; NADH enzymes: 4%; M1 antag: 0.8; M1 ag: 0.099

Results for Cc1ccc(C)c(NC(=O)c2ncn[nH]2)c1 ?
Htt clearance: 14

How did CCOC(=O)c1cc2c(=O)n3cccc(C)c3nc2n(CCc2ccc(OC)c(OC)c2)c1=N do in these assays?
Fluor 339 460: 1.2; A340 absorber: 1; NADH enzymes: 7%; M1 antag: -0.13; M1 ag: -0.45

Results for Cc1ccc(-c2cc(C(F)(F)F)n3ncc(C(=O)O)c3n2)cc1 ?
Fluor 339 460: 1.2; A340 absorber: 1; NADH enzymes: 4%; M1 antag: -0.28; M1 ag: -0.22

How did CC(C)c1nc(SCC(=O)N2CCN(c3ccccc3)CC2)c2c(=O)n(C)c(=O)n(C)c2n1 do in these assays?
Fluor 339 460: 1.1; A340 absorber: 1; NADH enzymes: 4%; M1 antag: -3.6*; M1 ag: 5.7*; M1 agonist conf: inconclusive; M4 agonist ctr: -49
